The entries come from a sample that favours hits as a whole.
Cruzain noTriton: blocks cruzain activity in detergent-free assay | P25779 | purified cruzain, Z-FR-AMC fluorescence, no detergent | Potency, µM, hits mostly inhibitors | 200,000 compounds, 2.3% hits; further: nearly all actives have a fitted effect of over 40% in size
Target sequence (P25779 123-467 limits assumed): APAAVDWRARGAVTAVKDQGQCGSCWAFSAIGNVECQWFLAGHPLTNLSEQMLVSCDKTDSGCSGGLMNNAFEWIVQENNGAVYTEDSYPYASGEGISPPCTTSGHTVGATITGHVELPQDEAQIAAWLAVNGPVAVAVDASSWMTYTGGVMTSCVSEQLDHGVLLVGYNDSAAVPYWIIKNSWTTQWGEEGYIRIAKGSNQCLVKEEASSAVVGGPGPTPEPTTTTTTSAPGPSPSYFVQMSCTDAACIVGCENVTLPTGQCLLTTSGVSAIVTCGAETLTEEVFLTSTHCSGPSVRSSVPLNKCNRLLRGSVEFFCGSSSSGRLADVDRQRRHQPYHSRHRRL
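Detergent-free condition (0.00005% Triton X-100) in acetate buffer pH 5.5 with DTT. 1.5 nM enzyme and compound were pre-mixed 15 min, then 2 uM Z-FR-AMC substrate added; reaction progress from fluorescence change between first and third reads (60 s).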
Cruzain inh Det: blocks cruzain activity in presence of Triton detergent | purified cruzain, Z-FR-AMC fluorescence, 0.01% Triton | 200,000 compounds, 0.43% hits | Potency, µM, actives largely listed as inhibitors; further: nearly all actives have a fitted effect of over 40% in size
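Sodium acetate buffer (100 mM, pH 5.5) containing 5 mM DTT and 0.01% Triton X-100 hosted 1.5 nM cruzain and test compound for 15 min at room temperature. Cleavage of 2 uM Z-FR-AMC was then tracked by fluorescence.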
NS1 function inh: influenza NS1 inhibition. Potency, µM (highest dose often 46.1 µM). 270,000 compounds, 0.4% hits; calls by dose curve; further: actives are rising curves; nearly all actives have a fitted effect of over 50% in size
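Read-out: OD600 growth recovery of NS1-expressing budding yeast. Cells grown overnight at 30C in -URA glucose medium, washed, resuspended and diluted 1:100 in 2% galactose assay medium, pH 6.0. Same strain lacking NS1 served as positive control.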
Hits are given with their value; - = inactive; ? = inconclusive; . = not tested or not shown; ! = not active in a repeat. Unless noted, the call rests on the fitted dose curve; in most records, active means well fitted curve in the direction sought with a large enough effect; inconclusive means small, poorly fitted or top-dose-only effect, or another doubt; inactive means no such curve, though single readings can be large; an effect the other way counts as inactive or inconclusive.

SMILES	Cruzain noTriton	Cruzain inh Det	NS1 function inh
Cc1nn(-c2ccccc2)c(Cl)c1/C=N/Nc1ccc(S(=O)(=O)Nc2ccccc2C(=O)O)cc1[N+](=O)[O-]	?	14.1µM	?
COc1ccc(C2CC(=O)c3cc(-c4nc(-c5cccc([N+](=O)[O-])c5)cs4)c(=O)n(-c4cc(C)cc(C)c4)c3C2)cc1 (stereo not given)	-	-	.
CN(Cc1ccccc1)Cc1c(O)ccc2ccccc12	.	.	-
C#CCn1c(=NC(=O)c2ccc(Cl)s2)sc2cccc(OC)c21	?	-	-
O=C1CN(C(=O)COc2ccc(F)cc2Cl)c2ccccc2N1	.	.	-
O=C(CS(=O)c1cccc(C(F)(F)F)c1)Nc1ccc(Cl)cc1Cl (stereo not given)	-	-	-
O=C(O)c1oc2ccccc2c1CSc1ccc(Cl)cc1	.	.	-
O=C(CCCSc1nc2ccccc2[nH]1)Nc1ccccc1	-	-	-
CSc1cc(-c2ccccc2)n(Cc2ccc(Cl)cc2Cl)c(=O)c1C#N	25µM	-	-
CS(=O)(=O)N1CCN(c2ccccc2NC(=O)c2cccc3ccccc23)CC1	-	-	-
CCCN1CCN(CCCNC(=O)c2cc3c(s2)-c2c(C)cccc2OC3)CC1	?	17.8µM	-
CC(=O)Nc1nonc1NC(=O)CSc1ccccn1	-	-	-
COc1ccc2c(c1OC)c(=O)n1c3ccc(OC(C)C(=O)NCCCN4CCOCC4)cc3c3ccnc2c31 (stereo not given)	.	.	-
COC(=O)c1ccccc1NC(=O)c1ccc(-c2ccc(Br)cc2)o1	7.9µM	-	-
C[C@]12CCC(=O)C[C@@H]1CC[C@@H]1[C@@H]2CC[C@]2(C)C=CC[C@@H]12	.	.	-
Cc1nc(NC(=O)c2ccc(-c3cc4ccccc4oc3=O)cc2)ccc1Br	?	-	-
N#Cc1c(OCC(=O)c2ccccc2)nc2c(c1-c1ccco1)CCc1ccccc1-2	7.9µM	14µM	-
CCCN1C(=O)S/C(=C\c2ccc(N3CCOCC3)cc2C)C1=O	-	-	5µM
O=c1[nH]c(Cc2cccc(C(F)(F)F)c2)nc2ccccc12	.	.	-
Cc1ccc(/C=C/C2=C[C@]3(C)C[C@]2(C)[C@H](c2ccc(C)cc2)CC3=O)cc1	-	-	.
Cc1ccc[n+](CC(=O)Nc2cccc([N+](=O)[O-])c2)c1	.	.	-
COc1cccc(CN2CCC(C(=O)N3CCN(c4ccccc4F)CC3)CC2)c1	-	-	-
CC(C)(C)NC(=O)NC(=O)COC(=O)CNC(=O)c1cccc(F)c1	?	22.4µM	-
Cc1ccc(OCCN2C(=O)OC(C)(C)C2(C)O)cc1 (stereo not given)	-	-	-
Nc1cc(=O)[nH]c(SCc2cccc3ccccc23)n1	.	.	-
SMILES	Cruzain noTriton	Cruzain inh Det	NS1 function inh
CCN1C(=O)S/C(=C\c2ccc(N3CCOCC3)cc2C)C1=O	-	-	-
COc1cc(NS(=O)(=O)c2ccc(NC(=S)NC(=O)c3sc4ccccc4c3Cl)cc2)nc(OC)n1	-	-	-
COc1cc(C(C[N+](=O)[O-])c2c(C)cc3ccccn23)ccc1O (stereo not given)	.	.	-
COc1ccc(CCNC(=O)c2ccc3nc(-c4ccco4)c(-c4ccco4)nc3c2)cc1OC	-	14µM	-
COc1ccccc1N1CCN(C(c2ccc(N(C)C)cc2)c2nnnn2CCc2ccccc2)CC1 (stereo not given)	?	-	-
CN1CC(C(=O)c2ccc(Cl)cc2)C(c2ccccc2)C1 (stereo not given)	.	.	-
O=C(c1ccco1)N1CCN(C(=O)C2CC(c3ccc(Cl)cc3)=NO2)CC1 (stereo not given)	-	-	-
Cc1ccc(C)c(NC(=O)CCn2nc(C)c3c(C)n(-c4ccccc4)nc3c2=O)c1	-	-	.
Cc1ccc(CO/N=C\Cc2snc(Sc3ncc(C(F)(F)F)cc3Cl)c2C#N)cc1	4µM	-	-
COc1cc2c(cc1NC(=O)COc1ccc(Br)cc1)oc1ccccc12	-	-	.
Cc1cccc(-n2c(C)cc(/C=N/n3cnnc3)c2C)c1	-	-	-
O=C(NCc1ccc(F)cc1)c1cccnc1	.	.	-
CCC1CCCCN1S(=O)(=O)c1ccc(C(=O)N(CCCN(C)C)c2nc3cc4c(cc3s2)OCO4)cc1 (stereo not given)	.	.	-
O=C1CC(c2ccc(Br)cc2)c2c(c3ccccc3oc2=O)O1 (stereo not given)	-	-	.
C/C(=N\NC(=O)c1nnn(-c2nonc2N)c1-c1ccccc1)c1ccccc1O	.	.	-
O=C(Nc1ccc(N2CCCC2)cc1)c1ccccc1F	20µM	-	?
O=C(Nc1c(C(=O)N2CCN(c3ccccc3)CC2)oc2ccccc12)c1ccccc1F	-	-	.
CSc1ccc(C(=O)C2CCCN(C(=O)c3nn(C)c(=O)c4ccccc34)C2)cc1 (stereo not given)	.	.	-
COc1ccccc1CNc1nc(-c2ccoc2)nc2ccccc12	25µM	-	.
CSCCC(NC(=O)C1CCC(C)CC1)C(=O)Nc1ccc(NC(C)=O)cc1 (stereo not given)	.	.	-
Cc1nn2cc(-c3ccc(Cl)cc3)nc2s1	?	-	-
Cc1ccc(S(=O)(=O)N2CCN(C(=O)CSc3ncc(C(F)(F)F)cc3Cl)CC2)cc1	-	-	-
CCOc1ccccc1-n1nnnc1SCC(=O)Nc1cc(C)on1	-	-	-
Cn1nnnc1SCc1nc2ccccc2s1	-	-	-
Cc1ccc(NC(=O)N2CC3CCCN3c3ccccc32)cc1C (stereo not given)	?	-	.
SMILES	Cruzain noTriton	Cruzain inh Det	NS1 function inh
COc1ccc(/C=C/C(=O)NCc2cn(C)nc2C)cc1COc1ccc(Cl)cc1Br	-	14µM	-
Cc1cccc(C2=NN(c3ccccc3)[C@H](CO)[C@H]2c2ccccc2)c1	?	-	.
COc1ccc2c(c1)cc(C(=O)N[C@@H](Cc1ccccc1)C(=O)N[C@@H](C)C(=O)O)n2C	.	.	-
CCOc1ccccc1NC(=O)c1nc[nH]c1C(=O)Nc1ccccc1OCC	-	-	-
NS(=O)(=O)c1ccc(CCNCC(=O)N2CCC(Cc3ccccc3)CC2)cc1	.	.	-
C/C(=C/CCC(C)[C@H]1CC[C@@]2(C)C3=C(CC[C@]12C)[C@@]1(C)CCC(=O)C(C)(C)[C@@H]1CC3)C(=O)O (stereo not given in full)	25.1µM	-	-
C/C(=N\Nc1nc(-c2cc(C)ccc2C)cs1)c1cc2ccccc2oc1=O	25µM	?	-
O=C(CCc1ccccc1)NC(NC(=S)Nc1cccc(Cl)c1)C(Cl)(Cl)Cl (stereo not given)	7.94µM	-	-
Cc1nn(-c2ccccc2)c(Cl)c1/C=N/Nc1ccc(Cl)c(C(=O)O)c1	-	-	-
CC1=NN(c2nc(-c3ccc(C)cc3)cs2)C(=O)C1N=Nc1ccc2ccccc2c1 (stereo not given)	3.16µM	-	-
[O-][Br+2]([O-])O	-	22µM!	.
CC(=O)N[C@H](c1ccccc1)[C@@]1(C)C[C@@H]1[C@@H](C)C(=O)Nc1ccc2ccccc2c1	-	-	.
Cc1ccc(NC(=O)c2ccc(CNS(=O)(=O)c3cccc(C(F)(F)F)c3)cc2)cc1	25.1µM	-	-
COc1ccc(N2CCN(C(=O)C(=O)c3cn(CC(=O)N4CCCCCC4)c4ccccc34)CC2)cc1	.	.	-
Cc1nc(NC(=O)c2cccc(-c3cc4ccccc4oc3=O)c2)ccc1Br	20µM	-	-
Cc1cnc(NC(=O)CC(C)c2ccccc2)s1 (stereo not given)	.	.	-
OCCCNC(=S)Nc1ccc2nc(-c3ccccn3)c(-c3ccccn3)nc2c1	-	-	-
COc1cc2c(cc1NC(=S)NC(=O)c1c(OC)cccc1OC)oc1ccccc12	6.31µM	-	-
COc1ccc(NC(=O)Cn2c(=O)n(-c3ccc(Cl)cc3)c(=O)c3c(C)c(C(=O)N(C)C)sc32)cc1Cl	-	-	.
Cc1ccc(NC(=O)C(OC(=O)c2ccc(C=O)cc2)c2ccccc2)cc1Cl (stereo not given)	25.1µM	-	?
